Bioassay records from PubChem.
Cav3 T inh: blocks human Cav3.2 T-type calcium channel; O95180; Cav3.2-expressing cells, Fluo-4 calcium fluorescence FDSS; hits give low values; B-score at 10 µM; 100,000 tested, 4% active;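 active = single-dose well whose peak fluorescence ratio is a statistical outlier from its plate by either plate-standardised score or position-corrected B-score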
CYP2C19 inh: inhibitors of human CYP2C19; inhibition, % at 5 µM; AID 778; P33261; CYP2C19 Supersomes, luciferin-H EGE luminescence, 30 min; 96,000 tested, 21% active;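 active = CYP2C19 inhibition above a set limit at 5 µM in the primary screen, cut at about 50% in these data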
CYP2C19 activ: increases human CYP2C19 enzyme activity. recombinant CYP2C19, luciferin-H EGE luminescence; hits give high values; 0 = fully inhibited enzyme, 1 = untreated enzyme. 96,000 tested, under 10 active. activation factor at 5 µM. AID 1025. P33261;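 active = activation factor of at least 2 at 5 µM in the primary screen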
CYP2C9 inh: inhibitors of human CYP2C9; P11712; inhibition, % at 5 µM; 96,000 tested, 20% active; CYP2C9 Supersomes, luciferin-H conversion, luminescence;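 active = blocking of liver enzyme CYP2C9 beyond about 50% at 5 µM, limit read from the data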
Target sequence (P11712 whole entry, looked up): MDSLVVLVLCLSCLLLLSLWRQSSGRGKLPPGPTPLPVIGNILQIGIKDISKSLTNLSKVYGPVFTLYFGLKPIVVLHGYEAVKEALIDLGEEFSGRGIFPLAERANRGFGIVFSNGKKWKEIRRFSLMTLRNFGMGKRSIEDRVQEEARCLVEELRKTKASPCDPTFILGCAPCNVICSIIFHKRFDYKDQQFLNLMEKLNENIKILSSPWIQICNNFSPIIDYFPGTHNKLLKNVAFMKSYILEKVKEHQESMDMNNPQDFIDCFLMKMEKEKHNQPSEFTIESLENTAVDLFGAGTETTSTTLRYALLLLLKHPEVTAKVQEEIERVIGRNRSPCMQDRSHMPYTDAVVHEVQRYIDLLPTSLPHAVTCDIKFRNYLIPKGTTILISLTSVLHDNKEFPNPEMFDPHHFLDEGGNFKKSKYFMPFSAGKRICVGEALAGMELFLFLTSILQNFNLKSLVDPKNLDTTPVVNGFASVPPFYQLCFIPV
CYP2C9 act: increases human cytochrome P450 2C9 activity; recombinant CYP2C9, luciferin-H conversion, luminescence; hits give high values; factor 1 = untreated enzyme, 0 = blocked; activation factor at 5 µM; 96,000 tested, 1.4% active; AID 1024;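 active = activation factor of 2 or more for CYP2C9 at a 5 µM dose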
Hits are given with their value; n = inactive; x = not tested or not shown. Sampled rows, rich in hits. Any-hit rate of the full collection: about 27%.

SMILES | Cav3 T inh | CYP2C19 inh | CYP2C19 activ | CYP2C9 inh | CYP2C9 act
CS(=O)(=O)N(CC(=O)NCc1ccc2c(c1)OCO2)c1ccc(Cl)cc1 | x | n | n | n | n
COc1ccccc1Oc1nc2c(c(=O)n(Cc3ccccc3F)c(=O)n2C)n1C | n | 60 | n | n | n
COc1ccc(-n2c(Cc3cccn3C)nnc2SCC(=O)Nc2ccc(C)cc2)cc1 | -7.9 | n | n | 53 | n
CCOC(=O)c1sc2nc(CC(=O)OC)nc(NCCN3CCOCC3)c2c1C | n | 54 | n | 51 | n
Cc1[nH]nc2c1/C(=N/O)CC(c1ccccc1)C2 (stereo unspecified) | n | 73.6 | n | n | n
CC(C)c1cc(C(=O)Nc2cccc(Cl)c2)no1 | n | n | n | n | n
CC(=O)Oc1ccc(NC(=O)CSc2ccccc2)cc1 | n | 69 | n | 53 | n
Cn1c(-c2nnn(-c3ccc(F)cc3)n2)cc2ccccc21 | n | x | x | x | x
CCCn1c(=O)[nH]c(=O)c2c1nc(-c1ccc3c(c1)OCCO3)n2CCN1CCOCC1 | n | n | n | n | n
COc1ccc(-c2c(C#N)c(C)nc3c2C(=O)c2ccccc2-3)cc1 | n | 57 | n | n | n
O=C(CCc1nc(-c2ccccc2F)no1)NC1CCCCC1 | n | n | n | n | n
CCS(=O)(=O)CCSc1nc2ccccc2s1 | n | 71.9 | n | n | n
Nc1nc(SCCN2C(=O)c3ccccc3C2=O)n[nH]1 | n | n | n | n | n
Cc1nn(-c2ccccc2)c2sc(C(=O)NC3CCCCC3)cc12 | n | n | n | 70 | n
CC(=O)c1ccc(NC(=O)Oc2ccccc2)cc1 | n | 54 | n | n | n
O=C1CC(c2ccc(F)cc2)Cc2nc(N3CCc4ccccc43)ncc21 (stereo unspecified) | x | n | n | n | n
Cc1ccc(S(=O)(=O)N2CCCC2C(=O)O)s1 (stereo unspecified) | n | n | n | n | n
C=CCn1c(SCC(=O)c2ccc(Br)cc2)nnc1C(CC(C)C)NC(=O)c1cccs1 (stereo unspecified) | n | n | n | n | n
CCN(CC)C(=O)c1ccc(C(=O)c2ccccc2)cc1 | n | n | n | n | n
CCOC(=O)C1=C(C)N=c2s/c(=C\c3ccncc3)c(=O)n2C1c1ccc2c(c1)OCO2 (stereo unspecified) | n | 85 | n | 85 | n
O=C(COC(=O)CCC(=O)c1cccs1)Nc1cccc(S(=O)(=O)N2CCOCC2)c1 | n | 63.8 | n | n | n
CCOC(=O)Cc1csc(NS(=O)(=O)c2ccc3c4c(cccc24)C(=O)N3CC)n1 | n | n | n | 95 | n
Cc1nnc(SCc2nnc(-c3ccc(Cl)cc3)o2)n1-c1ccccc1 | n | 60.4 | n | n | n
N#Cc1c(-c2ccco2)cc(-c2ccccn2)nc1N | x | n | n | n | n
O=C(NNC(=S)NC(=O)C12CC3CC(CC(C3)C1)C2)c1ccncc1 | -4.3 | 67 | n | 94 | n
SMILES | Cav3 T inh | CYP2C19 inh | CYP2C19 activ | CYP2C9 inh | CYP2C9 act
COc1ccc(C2=NOC(C(=O)N3CCCc4ccccc43)C2)cc1 (stereo unspecified) | n | n | n | n | 2.2
O=C(c1cc2cc(Br)cc(Br)c2oc1=O)N1CCCc2ccccc21 | n | n | n | n | n
COc1ccc(-c2ccc(SCC(=O)N3CCCC3)nn2)cc1OC | n | n | n | n | n
CC1(C)CC(NC(=O)C23CCC(C)(/C(=N/O)C2)C3(C)C)CC(C)(C)N1 (stereo unspecified) | n | n | n | n | n
COCCn1c(SCC(=O)Nc2ccc(S(=O)(=O)N(C)C)cc2)nc2ccccc21 | n | n | n | n | n
Cc1cc(-c2nc3cccnc3s2)ccc1NS(=O)(=O)c1cccs1 | n | x | x | x | x
O=c1c2ccccc2nc(SCc2nnc(-c3ccccc3Br)o2)n1Cc1ccco1 | n | 76 | n | 94 | n
O=C(C(Cc1ccccc1)N1C(=O)c2ccccc2C1=O)N1CCc2ccccc21 (stereo unspecified) | n | x | x | x | x
COc1cccc(-c2nn3c(-c4ccccn4)nnc3s2)c1 | n | 51.9 | n | n | n
COc1cc(-c2nc3cnccn3c2Nc2ccc(C)cc2)ccc1O | n | 80 | n | 55 | n
Cc1ccc2c(c1Br)/C(=N/N1C(=O)c3ccccc3C1=O)C(=O)N2 | x | n | n | 50.8 | n
CCOC(=O)C1C(=O)OC2(CCOC(C)(C)C2)C1C(=O)OCC (stereo unspecified) | n | n | n | n | n
O=C(Nc1ccc(N2CCCC2)c(Cl)c1)c1ccco1 | n | n | n | n | n
CC1CN(C(=O)Nc2ccc3snnc3c2)c2ccccc21 (stereo unspecified) | n | 70.6 | n | 81.3 | n
Cc1ccc(Nc2nc(C3CC3)cs2)cc1 | x | n | n | n | n
O=c1c2c([nH]c3ccccc13)CCCC2 | n | n | n | n | 2.4
CCN(c1ccc(OC)cc1)S(=O)(=O)c1ccc2c(c1)CCN2C(=O)CCC(=O)O | n | n | n | 70 | n
Cn1c(/N=C/c2cc(Cl)ccc2O)nc2ccccc21 | -4.8 | n | n | n | n
CCN1C(=O)Cc2cc(S(=O)(=O)N3CCOCC3)ccc21 | n | n | n | n | n
COC(=O)Cn1cc(C(=O)OC)cc(Br)c1=O | n | n | n | n | n
CCCc1ccc(OCCNC(C)=O)cc1 | n | x | x | x | x
c1ccc(N2CCN(c3ncnc4scc(-c5cccs5)c34)CC2)cc1 | n | 96 | n | 97 | n
O=S(=O)(NCCSc1ccc(Cl)cc1)c1ccc2c(c1)OCCO2 | -8.69 | 85.7 | n | 63.2 | n
C/C=C1\COC(C(=O)NCc2ccccc2)(C(F)(F)F)C=C1C=C1CCCCC1 (stereo unspecified) | -4.3 | x | x | x | x
O=C(NC1CCCCCCC1)c1cnccn1 | n | 63 | n | n | n
SMILES | Cav3 T inh | CYP2C19 inh | CYP2C19 activ | CYP2C9 inh | CYP2C9 act
O=C(NNS(=O)(=O)c1ccccc1)c1ccncc1 | n | n | n | n | n
O=C(NCc1ccccc1)c1ccc(/C=N/O)nc1 | n | 63 | n | n | n
CC(C)(Oc1ccc(Cl)cc1)C(=O)N/N=C/c1cn[nH]c1-c1ccccc1 | n | 72 | n | 72 | n
COC/C=C/C1=CC2=CC(=O)C(C)(OC(=O)c3cnc4ccccc4n3)C(=O)C2=CN1C1CCCC1 (stereo unspecified) | n | x | x | x | x
COc1ccc(OCCCC(=O)N2CCCc3ccccc32)cc1 | n | 98.2 | n | 83.2 | n
COc1ccc(C2CCCN2C(=O)c2cccs2)cc1 (stereo unspecified) | n | n | n | n | n
COc1cccc(-n2c(SCC#N)nnc2-c2cnccn2)c1 | n | n | n | n | n
Cc1ccc(NCC(O)C(O)C(O)CO)cc1C (stereo unspecified) | n | n | n | n | n
